Laboratory results taken from PubChem BioAssay AID624141 (Broad Institute, 2012).
Screen size: about 17,000 compounds; about 260 (1.5%) were called active.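 Rule for the calls: active = spot fluorescence over background with P-value below 7% in all four replicate spots, showing protein binding; inactive = the rest.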 Only a selection was taken, and actives are over-represented in it overall.

Each compound was assayed against Myc proto-oncogene protein (Homo sapiens) (UniProt P01106) (assay: small molecules binding His-tagged c-Myc – biochemical, small molecule microarray, anti-His fluorescence, primary screen (AID 624141)).
Sequence of Myc proto-oncogene protein (Homo sapiens) (P01106 whole entry, looked up): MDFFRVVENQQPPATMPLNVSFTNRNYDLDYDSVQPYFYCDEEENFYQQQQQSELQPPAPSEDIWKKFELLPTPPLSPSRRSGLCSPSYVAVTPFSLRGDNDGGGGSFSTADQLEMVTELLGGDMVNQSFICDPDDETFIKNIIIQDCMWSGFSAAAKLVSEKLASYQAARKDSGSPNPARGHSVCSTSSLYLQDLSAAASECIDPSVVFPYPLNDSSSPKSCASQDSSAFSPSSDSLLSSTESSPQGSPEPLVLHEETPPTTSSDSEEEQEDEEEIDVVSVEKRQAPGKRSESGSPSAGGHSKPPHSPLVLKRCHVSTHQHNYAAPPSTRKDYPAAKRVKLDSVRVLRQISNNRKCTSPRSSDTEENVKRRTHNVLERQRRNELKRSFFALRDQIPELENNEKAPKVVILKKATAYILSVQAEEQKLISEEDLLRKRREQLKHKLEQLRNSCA

outcome, active:
COc1ccc(C#Cc2ccc3c(c2)[C@]2(C(=O)N3)[C@H](c3ccccc3OCCO)N3[C@H](c4ccccc4)[C@H](c4ccccc4)OC(=O)[C@H]3[C@@H]2C(=O)N2CCCCCCC2)cc1
Cc1noc(C)c1S(=O)(=O)N(C)C[C@H]1Oc2c(NC(=O)c3cnccn3)cccc2C(=O)N([C@H](C)CO)C[C@H]1C
Cc1noc(C)c1S(=O)(=O)Nc1ccc2c(c1)C(=O)N([C@@H](C)CO)C[C@@H](C)[C@H](CN(C)C(=O)NC(C)C)OCCCC[C@@H](C)O2
O=c1c2ccccc2[nH]c(=S)n1CCN1CCC(=C(c2ccc(F)cc2)c2ccc(F)cc2)CC1
O=C(C1=C[C@H](c2csc3ccccc23)C[C@H](OCc2ccc(CO)cc2)O1)N1CCCCC1
O=C1O[C@@H](c2ccccc2)[C@@H](c2ccccc2)N2[C@@H](c3ccccc3OCCO)[C@]3(C(=O)Nc4ccccc43)[C@@H](C(=O)N3CCCCCCC3)[C@H]12
Cc1cc(C)cc(Oc2c(C(F)(F)F)oc3cc(OCC(=O)O)ccc3c2=O)c1
C[C@H](CO)N1C[C@H](C)[C@H](CN(C)C(=O)CCC(F)(F)F)OCCCC[C@H](C)Oc2ccc(NS(C)(=O)=O)cc2C1=O
CCCCc1nn(-c2ccccc2C(F)(F)F)c(=O)n1Cc1ccc(-c2ccccc2S(=O)(=O)NC(=O)c2sccc2C)cc1
C[C@H](CO)N1C[C@H](C)[C@@H](CN(C)C(=O)Nc2cccc3ccccc23)OCCCC[C@H](C)Oc2ccc(N(C)C)cc2C1=O
Cc1noc(C)c1S(=O)(=O)Nc1ccc2c(c1)C(=O)N([C@H](C)CO)C[C@H](C)[C@H](CN(C)C(=O)CCC(F)(F)F)OCCCC[C@H](C)O2
CCc1ccc2c(c1)c1nc3ccccc3nc1n2CC(=O)OC

outcome, inactive:
Cc1ccc(OCC(=O)Nc2cc(-c3nc4cc(C)c(C)cc4o3)ccc2C)cc1
C[C@H](CO)N1C[C@H](C)[C@@H](CN(C)S(=O)(=O)c2cn(C)cn2)OCCCC[C@H](C)Oc2ccc(NC(=O)Cc3ccccc3)cc2C1=O
C[C@@H]1CN([C@@H](C)CO)C(=O)c2cccc(NC(=O)c3ccc(-c4nccs4)cc3)c2O[C@H]1CN(C)C(=O)Nc1ccccc1
C[C@@H]1CCCCO[C@H](CN(C)Cc2ccncc2)[C@@H](C)CN([C@H](C)CO)C(=O)c2cc(NS(C)(=O)=O)ccc2O1
CN(C)CCCSc1ccccc1NC(=O)/C=C/c1ccccc1
CN(C)c1nc(SCCO)nc(N(C)C)n1
C[C@H]1CN([C@@H](C)CO)C(=O)c2cc(NC(=O)Cn3cnnn3)ccc2O[C@H]1CN(C)C(=O)NC1CCCCC1
C[C@H](CO)N1C[C@H](C)[C@H](CN(C)Cc2ccc(C(=O)O)cc2)Oc2ccc(NC(=O)NC3CCCCC3)cc2C1=O
Cc1cc(OCC(=O)Nc2ccccc2C(N)=O)cc(C)c1Br
COc1ccc(S(=O)(=O)N(C)C[C@@H]2Oc3ccc(NC(=O)Nc4cccc5ccccc45)cc3C(=O)N([C@H](C)CO)C[C@H]2C)cc1
COc1ccc(C#Cc2ccc3c(c2)[C@]2(C(=O)N3)[C@H](C(=O)N3CCCCCCC3)[C@H]3C(=O)O[C@H](c4ccccc4)[C@H](c4ccccc4)N3[C@@H]2c2ccc(O)cc2)cc1
C=C(C(=O)O)C1CCC2(C)CCC(=O)C(C)=C2C1 (stereo unspecified)
CCn1c2ccccc2c2nnc(SCC(=O)O)nc21
C=C(C(=O)O)C1CCC(CCC)OC1=O (stereo unspecified)
CC(C)NC(=O)N(C)C[C@H]1OCCCC[C@@H](C)Oc2ccc(NC(=O)Nc3cccc4ccccc34)cc2C(=O)N([C@H](C)CO)C[C@@H]1C
O=C(NCCCn1ccnc1)c1cnn2c(C(F)(F)F)cc(-c3ccccc3)nc12
O=C(O)c1cccc(S(=O)(=O)Nc2ccc(O)cc2Sc2nc3ccccc3s2)c1
C[C@@H]1CN([C@@H](C)CO)C(=O)Cc2cc(NC(=O)CCN3CCOCC3)ccc2O[C@H]1CN(C)S(=O)(=O)c1ccccc1
CN(C)CC/C=C1\c2ccccc2CSc2ccccc21
C[C@H]1CN([C@@H](C)CO)C(=O)c2cc(NC(=O)Cn3cnnn3)ccc2O[C@@H]1CN(C)S(=O)(=O)c1cccs1
O=C1NC(Cc2c[nH]c3ccccc23)C(=O)N2CCCC12 (stereo unspecified)
COc1cc(/C=C/C(=O)NCCc2ccc(O)cc2)ccc1O
C[C@@H]1CCCCO[C@H](CN(C)C(=O)CCC(F)(F)F)[C@@H](C)CN([C@@H](C)CO)C(=O)c2cc(NC(=O)c3ccncc3)ccc2O1
O=C(NCc1ccccc1)C1=C[C@H](C2CC2)C[C@H](OCc2ccc(CO)cc2)O1
C[C@@H]1CN([C@@H](C)CO)C(=O)c2cc(NC(=O)C3CCCCC3)ccc2O[C@@H]1CN(C)S(=O)(=O)c1ccc(F)cc1
O=C1c2ccccc2[C@](Cc2ccccc2I)(C(=O)NCc2ccccc2)[C@H](c2ccc(CO)cc2)N1C1CCCCC1
CN1CCN(C(=O)C2=C[C@@H](c3ccc(Br)cc3)C[C@@H](OCCCCO)O2)CC1
CC(C)NC(=O)N(C)C[C@@H]1Oc2ccc(NS(=O)(=O)c3ccccc3)cc2C(=O)N([C@@H](C)CO)C[C@H]1C
O=C(C1=C[C@H](c2coc3ccccc3c2=O)C[C@H](OCc2ccc(CO)cc2)O1)N1CCOCC1
C[C@H](CO)N1C[C@H](C)[C@@H](CN(C)Cc2ccccc2)Oc2c(NC(=O)C3CCOCC3)cccc2C1=O
Nc1nnc(SCC(=O)Nc2ccc(Cl)cc2O)s1
C[C@H](CO)N1C[C@H](C)[C@@H](CN(C)Cc2ccc(C(F)(F)F)cc2)Oc2ccc(NC(=O)CCN3CCOCC3)cc2C1=O
C[C@H](CO)N1C[C@H](C)[C@H](CN(C)C(=O)Nc2ccc(C(F)(F)F)cc2)Oc2ccc(NC(=O)Nc3ccccc3)cc2C1=O
O=C(COc1ccc(C(=O)Nc2ccccc2Cl)cc1)Nc1ccc(Oc2ccccc2)cc1
Cc1cc(C)nc(SC2CCCCC2NS(=O)(=O)c2ccc(Cl)cc2)n1 (stereo unspecified)
O=C(O)CCC(=O)Nc1ccc(-c2nc3ccccc3o2)cc1
C[C@@H]1CN([C@@H](C)CO)C(=O)c2cccc(NC(=O)Nc3ccc(F)cc3)c2O[C@@H]1CN(C)Cc1ccc(C(=O)O)cc1
C[C@@H]1CN([C@H](C)CO)C(=O)c2cccc(NS(C)(=O)=O)c2O[C@@H]1CN(C)C(=O)Nc1cccc2ccccc12
C[C@H](CO)N1C[C@H](C)[C@H](CN(C)C)Oc2ccc(NC(=O)Nc3ccc(F)cc3)cc2CC1=O
C[C@@H]1CN([C@H](C)CO)C(=O)CCCn2cc(nn2)CO[C@@H]1CN(C)C(=O)Nc1ccc(-c2cccs2)cc1
Cc1ccc(Cn2ncc3c(N4CCN(CCOc5ccc(C)cc5)CC4)ncnc32)cc1
C[C@@H]1CCCCO[C@H](CN(C)C(=O)Nc2ccc3c(c2)OCO3)[C@H](C)CN([C@H](C)CO)C(=O)c2cc(NS(C)(=O)=O)ccc2O1
COC(=O)Cc1csc(Nc2c(C)n(C)n(-c3ccccc3)c2=O)n1
Cn1c(SCc2nc3ccccc3c(=O)[nH]2)nnc1-c1cc2ccccc2o1
CC(C)NC(=O)Nc1ccc2c(c1)C(=O)N([C@H](C)CO)C[C@@H](C)[C@@H](CN(C)C(=O)c1ccncc1)OCCCC[C@H](C)O2
Nc1nnc(SCCN2C(=O)c3ccccc3S2(=O)=O)s1
CCOc1ccc(OCC(=O)Nc2cc(C)c(Cl)cc2OC)cc1
C[C@H](CO)N1C[C@H](C)[C@@H](CN(C)C(=O)Nc2ccccc2)Oc2ccc(NC(=O)C3CC3)cc2CC1=O
Cc1noc(C)c1NC(=O)N(C)C[C@@H]1Oc2ccc(NC(=O)C3CC3)cc2C(=O)N([C@H](C)CO)C[C@@H]1C
C[C@@H]1CN([C@H](C)CO)C(=O)c2cc(NC(=O)c3ccncc3)ccc2O[C@@H]1CN(C)C(=O)Nc1ccc(F)cc1
Cc1nnc(SCc2cc(=O)[nH]c(N3CCN(Cc4ccccc4)CC3)n2)s1
CCOC(=O)c1ccc(COC(=O)c2cc(=O)[nH]c3ccccc23)o1
C[C@@H]1CN([C@@H](C)CO)C(=O)c2cc(NC(=O)C3CC3)ccc2O[C@H]1CN(C)C
C[C@@H]1CN([C@@H](C)CO)C(=O)c2cc(NC(=O)Cc3ccccc3)ccc2O[C@@H](C)CCCCO[C@@H]1CN(C)C(=O)Nc1ccccc1
